Several values for one entry are separate records, joined by “and”; a condition that tells them apart may be missing. Equal values may be shown once. Inconclusive results are not listed. A number with no mark means an inactive call. Activity calls are given as the source filed them. Calls follow the shape of the dose curve; as a rule, active = well fitted activation curve with a large enough effect; inconclusive = small, poorly fitted or top-dose-only effect; inactive = no such curve, though single readings can be large or run the other way. Non-standard residues stand in square brackets, D forms with d. Residues, ends and D or L forms follow the SMILES beside them. pGlu = O=C1CC[C@@H](C(=O)O)N1
Potency is read from the fitted curve at half-maximal effect.

The target in this test is Cellular tumor antigen p53 (Homo sapiens) (UniProt P04637). The test can be described thus: Primary qHTS for small molecule compounds that upregulate eGFP-tagged delta133p53alpha (in N-terminal) cells. (AID 2060322). Also: nearly all actives have a fitted effect of over 75% in size.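 As to activation: series mostly up to about 56 µM; 0% = DMSO vehicle and 100% = reference activator.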 The note with it: NCI-H358 eGFP-delta133p53alpha fluorescence, 24 h; activation: stronger effect = higher value. In outline: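 NCI-H358 cells pre-induced 24 h with 10 ng/ml doxycycline to express N-terminal eGFP-delta133p53alpha, then dosed 24 h at 37C without doxycycline; fixed, Hoechst-stained, GFP intensity by laser scanning cytometry, normalized to DMSO (0%) and 57.5 uM 5-azacytidine (100%).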
Sequence of Cellular tumor antigen p53 (Homo sapiens) (P04637 whole entry, looked up): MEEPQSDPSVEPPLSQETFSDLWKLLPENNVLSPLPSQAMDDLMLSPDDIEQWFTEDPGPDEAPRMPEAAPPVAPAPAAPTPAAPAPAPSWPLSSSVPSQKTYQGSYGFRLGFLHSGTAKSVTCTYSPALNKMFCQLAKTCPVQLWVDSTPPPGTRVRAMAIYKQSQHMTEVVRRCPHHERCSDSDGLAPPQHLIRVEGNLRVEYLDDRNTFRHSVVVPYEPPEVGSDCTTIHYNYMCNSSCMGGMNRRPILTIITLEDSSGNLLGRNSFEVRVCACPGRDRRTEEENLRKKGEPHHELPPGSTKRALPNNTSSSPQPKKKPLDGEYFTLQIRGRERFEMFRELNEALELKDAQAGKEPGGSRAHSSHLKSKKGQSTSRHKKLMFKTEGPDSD
In general terms: Quantitative high-throughput screening tests each substance at several concentrations.
As to `CN1CCN(c2cc3c(cc2F)c(=O)c(C(=O)O)cn3-c2ccc(F)cc2)CC1`, the activation is 20.1%.
For `CCOC(=O)C(=O)c1csc(NC=O)n1`, the activation is -16.4%.
`Clc1ccccc1-c1nc(-c2ccncc2)no1`: the activation is 11.7%.
Same read-out and setting: then `O=C(Nc1ncc(SCCN2CCCC2)s1)[C@]1(c2ccc(S(=O)(=O)C3CC3)cc2)C[C@@H]1C1CCCCC1`, with 26.3%; and `CCCCN(CCN(CCCC)C(=O)N1CCOCC1)C(=O)N1CCOCC1`, with -21.8%; and `NS(=O)(=O)c1ccc(N2CCCCS2(=O)=O)cc1`, with 7.34%.
In the case of `COC(=O)N[C@H](C(=O)N[C@@H](Cc1ccccc1)[C@@H](O)CN(Cc1ccc(-c2ccccn2)cc1)NC(=O)[C@@H](NC(=O)OC)C(C)(C)C)C(C)(C)C`, the activation was -2.82% and 23.4%.
For the compound `Cc1ccc(/C=N/n2c(-c3ccccc3)csc2=S)cc1`, the activation is 24.3%.
Still for that read-out and setting: under `CC=C(C)C(=O)O[C@H]1C(C)=C[C@]23C(=O)[C@@H](C=C(CO)[C@@H](O)[C@]12O)[C@H]1[C@@H](C[C@H]3C)C1(C)C` stands 20.2%.
Turning to `CN1CCN(N)CC1`, the activation is 0.837%.
As to `CC(=O)N(CC(O)CO)c1c(I)c(C(=O)NCC(O)CO)c(I)c(C(=O)NCC(O)CO)c1I` (stereo not given), the activation is -16.7%.
Consider `CN1CCN(c2c(F)cc3c(=O)c(C(=O)O)cn4c3c2OCN4C)CC1`, for which the activation was -9.21%.
`CN1C(C)(C)CCCC1(C)C`: the activation is 0%.
For `OC[C@H]1O[C@@H](Oc2cc(O)cc(C=Cc3ccc(O)cc3)c2)[C@H](O)[C@@H](O)[C@H]1O`, the activation was 9.98%.
Consider `CC(O)CCCCn1c(=O)c2c(ncn2C)n(C)c1=O` (stereo not given), for which the activation is -16.4%.
In the case of `Oc1ccccc1`, the activation was -1.69%.
Turning to `CCNC(=O)[C@@H]1CCCN1C(=O)[C@H](CCCN=C(N)N)NC(=O)[C@H](CC(C)C)NC(=O)CNC(=O)[C@H](Cc1ccc(O)cc1)NC(=O)[C@H](CO)NC(=O)[C@H](Cc1c[nH]c2ccccc12)NC(=O)[C@H](Cc1cnc[nH]1)NC(=O)[C@@H]1CCC(=O)N1` ([pGlu]HWSYGLRP-NHEt), the activation is 5.86%.
Still for that read-out and setting: under `COc1cc2nc(N3CCN(C(=O)C4CCCO4)CC3)nc(N)c2cc1OC` (stereo not given) stands 1.69% and 38.8%; under `CCNC(=O)Nc1ccc(-c2nc3c(c(N4CCOC[C@H]4C)n2)CCN(C2COC2)C3)cc1`, 5.73%; under `C[C@]12CCC(=O)C=C1[C@@H]1CC1[C@H]1[C@H]3[C@@H]4C[C@H]4[C@@]4(CCC(=O)O4)[C@@]3(C)CC[C@H]12` (stereo not given in full), 8.34%.
On to `CCN(CC)CC(=O)Nc1c(C)cccc1C(=O)OC`, for which the activation was -9.21%.
In the case of `Nc1ccc2c(c1)CN1C(=O)c3ccccc3C1=N2`, the Potency was 0.0601 µM (active).
On to `CO[C@@H]1[C@@H](OC)[C@H](C)[C@@](O)(CC(=O)O)O[C@H]1[C@H](C)[C@H]1O[C@@]2(CC[C@@](C)([C@H]3CC[C@@](C)([C@@H]4O[C@@H]([C@H]5O[C@](C)(O)[C@H](C)C[C@@H]5C)C[C@@H]4OC4C[C@H](OC)[C@@H](OC)[C@H](C)O4)O3)O2)C[C@H](O)[C@H]1C` (stereo not given in full), for which the Potency is 8.71 µM (active).
In the case of `CN(C)C(=O)Nc1ccc(Cl)c(Cl)c1`, the activation is 13.4%.
Take `CCC1NC(=O)c2cc(S(N)(=O)=O)c(Cl)cc2N1` (stereo not given): the activation was -21.8%.
In the case of `O=C1NC(=O)C(=Cc2ccc3nccc(-c4ccncc4)c3c2)S1`, the activation is 3.34%.
For `COc1nc(N)nc2c1ncn2[C@@H]1O[C@H](CO)[C@@H](O)[C@@H]1O`, the activation was -17.5% and 19.2%.
On to `O=C(O)CCNC(=O)c1ccccc1`, for which the activation is -12.6%.
As to `CCOc1ccc(NC(C)=O)cc1`, the activation was 7.53%.
In the case of `O=C(CCc1ccc(O)cc1)c1c(O)cc(O)cc1O[C@@H]1O[C@H](CO)[C@H](O)[C@H](O)[C@H]1O`, the activation is 1.26%.
The same measure, in the same setting: then `CC(=O)OCC(=O)[C@@]1(O)[C@H](OC(C)=O)C[C@H]2[C@@H]3CCC4=CC(=O)C=C[C@]4(C)[C@@]3(F)[C@@H](O)C[C@@]21C`, with 4.18%; and `CC(=O)Nc1ccc(CC(=O)O)cc1`, with 6.21%.
For `O=C(O)c1ccccc1C(=O)Nc1ccc(S(=O)(=O)Nc2nccs2)cc1`, the activation was 8.47%.
With `OCc1ccc(Cl)cc1Cl`, the activation is -7.53%.
As for `CCCOC(=O)c1ccc(N)cc1`, the activation is 0%.

Values taken from PubChem BioAssay (NCATS).
